The values below come from PubChem BioAssay (NCI).

The panel holds about 83,000 compounds, 20% with a hit somewhere; the sample as a whole holds those more often.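 Interpretation: 100, growth as untreated; towards 0, rising growth inhibition; 0, no net growth; 0 to -100, cell death. Compounds scoring below 10 were considered active.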 Active and inactive are the calls of the source.

This experiment has as its system RPMI-8226 leukemia. The experiment can be described thus: NCI-60 one-dose screen, 48 h (100 = growth as untreated, 0 = no growth, -100 = all killed). Particulars: 10 µM unless noted. How it is done: Growth inhibition of the RPMI-8226 human tumor cell line is measured as a screen for anti-cancer activity. Cells are grown in 96 well plates and exposed to the test compound for 48 hours. Compounds are tested at a single concentration, which is 10^-5 M for most compounds. The reported endpoint is percent growth (GI% or GIPRCNT), where numbers from 0 - 100% represent growth inhibition, and numbers from -100% - 0 represent cell death. For example, a value of 40 represents 60% growth inhibition. A value of 0 means no net growth occurred over the course of the experiment. A value of -40 indicates 40% of cells at the beginning of the experiment died by the end of the experiment. A value of -100 means all cells are dead at the end of the experiment.
NCI-60 Human Tumor Cell Lines Screen was performed using the standard one-dose NCI protocol, which is described in more detail at https://dtp.cancer.gov/discovery_development/nci-60/default.htm.
Compounds with GIPRCNT values below 10 were considered active. Activity score was based on GIPRCNT using the following formula: […]
Score is 0 for GIPRCNT values of 100 or above, 50 for GIPRCNT values of 0, and 100 for GIPRCNT values of -100.
Take `CN1CCN(Cc2ccc(NC(=O)c3[nH]ncc3Nc3ccnc4ccnn34)cc2)CC1`: the growth is 111% (inactive). As to `Clc1ccc(-c2nc(-c3cccs3)no2)c(Cl)c1`, the growth is 86% (inactive). Under `Clc1cc(Cl)c(OCC#CI)cc1Cl` stands 15.2% (inactive); under `O=[N+]([O-])c1cnc(Sc2ccncn2)c([N+](=O)[O-])c1`, 67.4% (inactive); under `Clc1ccc(CCC(Cn2ccnc2)Sc2c(Cl)cccc2Cl)cc1` (stereo not given), 25.2% (inactive).

As to `Clc1ccc2nc(Cl)c3ccccc3c2c1`, the growth is 70.9% (inactive). Under `c1ccc(N2CCN(c3nncc4ccccc34)CC2)nc1` stands 107% (inactive); under `COc1ccc2c(c1)/C(=C\c1c[nH]c3ccc(F)cc13)C(=O)N2`, 61.5% (inactive); under `CCCCCCC(C)(O)c1ccccc1` (stereo not given), 107% (inactive). Under `CC(C)(C)c1ccc(S(=O)(=O)O)s1` stands 95.9% (inactive); under `O=C(O)C(=O)O`, 94.4% (inactive); under `COc1ccc(/C=C/C(=O)Nc2cccnc2Nc2ccc(F)cc2)cc1`, 88.6% (inactive). The result for `C=C(C[C@@](O)(C(=O)Oc1ccccc1)C(=O)C1CCCCC1)c1ccccc1` reads 92% (inactive); that for `OC(c1cc(C(F)(F)F)nc2c(C(F)(F)F)cccc12)C1CCCCN1` (stereo not given), 80% (inactive); that for `COc1ccc2c3c(c(OCCCN(C)C)nc2c1)-c1ccc(Cl)cc1C3=O`, -17.3% (active). Consider `Cc1cc(C)n2nc(SCC(=O)Nc3sc4c(c3C(N)=O)CCC4)nc2n1`, for which the growth is 148% (inactive). As for `COc1ccc2c(c1)[nH]c(=O)c1c3cc(OC)c(OC)cc3cn21`, the growth is -72.3% (active). Under `Cn1cc(-c2nc(-c3c[nH]c4ncc(F)cc34)cs2)c2cccnc21` stands 100% (inactive); under `NC(=O)SCC(=O)Nc1ccccc1-c1ccccc1`, 99.8% (inactive). Under `c1cncc(CNc2ccccc2-c2nnc(Nc3ccc4c(c3)OCO4)o2)c1` stands 27.5% (inactive); under `CN(CCOc1ccc(CC2SC(=O)NC2=O)cc1)c1ccccn1` (stereo not given), 104% (inactive). The result for `COc1ccc(-c2c(N)noc2-c2cc(OC)c3c(c2)OCCO3)cc1` reads 16% (inactive). Take `Nc1nc(N)c([N+](=O)[O-])c(=O)[nH]1`: the growth is 97.4% (inactive). For `CC[C@H](C)C(=O)O[C@H]1C[C@@H](C)C=C2C=C[C@H](C)[C@H](CC[C@@H]3C[C@@H](O)CC(=O)O3)[C@H]21`, the growth was 71.8% (inactive). On to `COc1ccc(Cn2cc3c(c2-c2ccccc2)CCc2cncnc2-3)cc1`, for which the growth was 19.6% (inactive).

Regarding `CCOc1cc(-c2ccc[nH]2)[nH]c1/C=C1\N=C(C)C(C(=O)OC)=C1C`, the growth is -40.5% (active). The result for `O=C(Nc1cccc(-n2cc(-c3ccncc3)c(-c3ccc(O)c(Cl)c3)n2)c1)Nc1ccc(Cl)c(C(F)(F)F)c1` reads -27.4% (active); that for `Cn1[nH]cc(/C=N/C(N)=O)c1=O`, 105% (inactive). Under `CCCc1cc(=O)n2c(C(=O)Nc3ccccc3OC)c(C(=O)Nc3ccc(F)cc3)sc2n1` stands 30.5% [30 µM] (inactive); under `CCC(C)(C)C(=O)O[C@H]1C[C@@H](C)C=C2C=C[C@H](C)[C@H](CC[C@@H]3C[C@@H](O)CC(=O)O3)[C@H]21`, 62.7% (inactive); under `CC(C)c1ccc(C(=O)Nc2sc3c(CN(C)C)c(O)ccc3c2C(N)=O)cc1`, -31.8% (active). The result for `COc1ccc2[nH]cc(/C=C3/C(=O)Nc4ccc(Cl)cc43)c2c1` reads 54% (inactive); that for `COc1cc(/C=C/C(=O)Nc2cccnc2Nc2cc(OC)c(OC)c(OC)c2)cc(OC)c1OC`, 66.9% (inactive). Take `COc1ccc2c(c1)C(=O)c1c-2c(OCCN(C)C)nc2cc(OC)ccc12`: the growth is -25.4% (active).

Turning to `C=C(C)[C@H]1CC/C(C)=C/CC[C@]2(C)O[C@H]2CC/C(C=O)=C\C1O` (stereo not given in full), the growth was -17.5% (active). The result for `CCCCC(C#N)C(N)=O` (stereo not given) reads 102% (inactive); that for `COc1ccc(/C(=C2\O[C@@H]([C@H](O)CO)[C@H]3OC(C)(C)O[C@@H]23)c2cc(OC)c(OC)c(OC)c2)cc1O`, 73.3% (inactive). Consider `O=C(C=C=Nc1ccccc1)C(=O)N=C=Cc1ccccc1`, for which the growth was -59.5% (active). In the case of `CCN(CC)CCOc1ccc(C2=C(c3ccccc3)CCc3cc(OC)ccc32)cc1`, the growth was -64.7% (active).

Regarding `COc1ccccc1[C@H]1c2[nH]c3ccccc3c2C[C@H]2C(=O)N(CCCCCCC(=O)NO)CC(=O)N12`, the growth was -1.71% (active).
